TDP1 cell CPT: DT40-hTDP1 cell growth loss with CPT. chicken DT40 Tdp1-/-;hTDP1 cells + 20 nM CPT, ATP luminescence, 48 h. Potency, µM (titrated, usually from 46.2 µM), inactives show top-dose activity change, negative = growth inhibition, usual class: inhibitors. hit rate 12% among 420,000; further: nearly all actives have a fitted effect of over 55% in size
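Chicken DT40 Tdp1-/- cells complemented with human TDP1, 400 cells/well, exposed to compounds plus 20 nM camptothecin for at least 48 h at 37 C; viability read as ATP content by CellTiter-Glo luminescence.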
KB-3-1 cytotox: kills parental KB-3-1 adenocarcinoma cells | hit rate 1.4% among 400,000 | KB-3-1 viability, CellTiter-Glo ATP luminescence, 72 h | Potency, µM (series often up to 46.1 µM), most hits filed as cytotoxic; further: nearly all actives have a fitted effect of over 60% in size
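Multi-concentration cytotoxicity screen in KB-3-1 cells grown in DMEM lacking phenol red with 10% FBS. After 72 h at 37 °C with compound, ATP-dependent luminescence was recorded.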
HT1080 IDH1KD tx: toxicity to HT-1080 IDH1 knockdown cells (counter line); HT-1080 IDH1 knockdown viability, ATP luminescence, 48 h; Potency, µM (doses to about 46.1 µM), for the others: at the top dose activity, negative = toxicity, actives largely listed as cytotoxic; hit rate 2% among 360,000;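 further: 0% = DMSO wells and -100% = cell-free medium wells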
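Using the IDH1-knockdown HT-1080 line run in the same batch and compound series as the NT line, viability after 48 h at 37 °C was determined by CellTiter-Glo luminescence and expressed as % activity.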
HT1080NT lethal: kills 2HG-producing HT-1080-NT fibrosarcoma cells; AID 686970; HT-1080-NT fibrosarcoma viability, CellTiter-Glo ATP luminescence, 48 h; Potency, µM (top dose mostly 46.1 µM), without a hit: top-dose activity, negative = less viability, most hits filed as cytotoxic; hit rate 1.6% among 360,000;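 further: NT is the 2HG producing partner of a matched IDH1 knockdown line; 0% = DMSO-treated cells and -100% = media-only wells without cells; nearly all actives have a fitted effect of over 55% in size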
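Luminescent CellTiter-Glo readout after 48 hours of compound exposure at 37 degrees C defined viability of HT-1080-NT cells. Activity was normalized to DMSO wells and cell-free media wells; concentration-response curves were fitted and assigned curve classes.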
KB-V1 cytotox: kills drug-selected multidrug resistant KB-V1 cells. KB-V1 MDR cells viability, CellTiter-Glo, 72 h. Potency, µM (doses to about 46.1 µM), hits mostly cytotoxic. hit rate 3.4% among 400,000; further: nearly all actives have a fitted effect of over 60% in size
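Following 72 h at 37 degrees C with compound, KB-V1 cell viability was read by CellTiter-Glo luminescence, medium being phenol-red-free DMEM plus 10% FBS; concentration-response parameters came from normalized, curve-fitted qHTS data.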
DT40 TDP1 no CPT: qHTS for Inhibitors of human tyrosyl-DNA phosphodiesterase 1 (TDP1): qHTS in cells in absence of CPT | hit rate 15% among 420,000 | AID 686978, 2013 | Potency, µM (top dose mostly 46.2 µM), without a hit: at the top dose activity change, negative = growth inhibition, hits mostly inhibitors | DT40 Tdp1-/- hTDP1 cells, no CPT, ATP luminescence, 48 h; further: nearly all actives have a fitted effect of over 55% in size
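Readout: luminescence from CellTiter-Glo after 30 min in the dark at RT. Cells: DT40 Tdp1-/- with stable hTDP1, 400/well. Exposure: compounds alone, ≥48 hr, 37 °C.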
The depositor's hits bear a star; i = inactive; ? = inconclusive; . = no result given; [ ] = dose if it differs, or a comment. Most compounds without a hit are left out; they make up all but 19% or so of the library. The call rests on the fitted dose curve; in most records, active means well fitted curve in the direction sought with a large enough effect; inconclusive means small, poorly fitted or top-dose-only effect, or another doubt; inactive means no such curve, though single readings can be large; an effect the other way counts as inactive or inconclusive. Unless noted, on the % scale 0 is the no-effect control and ±100 the full control effect; potency means the concentration at half of the fitted maximal effect.

SMILES | TDP1 cell CPT | KB-3-1 cytotox | HT1080 IDH1KD tx | HT1080NT lethal | KB-V1 cytotox | DT40 TDP1 no CPT
COCCS(=O)(=O)N(Cc1ccc(Br)cc1)[C@@H](C)C(=O)OC | -17% | i | -3% | -1% | i | -27%
COc1ccc2c(c1)c1c(c(=O)n(-c3ccc(F)c(Cl)c3)c(=O)n1CC(=O)N1CCCC1)n2C | -1% | i | . | . | i | 12%
Cc1ccc2c(c1)c(=O)c1c3n2CCN(C(=O)CCl)C3CC1 (centres undefined) | 26µM* | i | -4% | -4% | i | 16µM*
Cc1cccc(CNC(=O)c2cnn(-c3ncc(C)c(-c4cccs4)n3)c2C2CC2)n1 | -5%[9.04 µM] | . | . | . | . | -24%
CS(=O)(=O)c1nc(-c2ccc(F)cc2)cc(C(F)(F)F)n1 | 1.3µM* | ? | 8.2µM* | 21µM* | ? | 1.8µM*
CC(=O)NCCNc1nc(NCc2ccccc2)nc2ccsc12 | ? | i | 3% | -16% | i | ?
Cc1ccc(NC(=O)c2oc3ccc(S(=O)(=O)N4CCCCC4)cc3c2C)c(C)c1 | -11% | i | . | . | i | -22%
CCCCCCCCNCCS(=O)(=O)NN1CCOCC1 | 5% | i | -1% | -1% | i | -2%
CC(OC(=O)[C@H](C)N=C1NS(=O)(=O)c2ccccc21)C(=O)Nc1ccc(F)c(F)c1F (some centres undefined) | -17% | i | 4% | 4% | i | -15%
CCCCC(c1nnnn1CC1CCCO1)N1CCN(c2cc(Cl)ccc2C)CC1 (centres undefined) | ? | ? | -6% | -9% | ? | 16µM*
O=C(CN1CCN(C(=O)CCC(=O)N2CCC(c3ccccc3)=N2)CC1)Nc1ccc(F)cc1 | ? | ? | -3% | -15% | ? | 23µM*
CCc1nn(C(CC)C(=O)NCC(C)c2ccccc2)c(=O)c2cc3occc3n12 (centres undefined) | ? | i | 3% | -8% | i | -27%
CCOc1cccc2cc(-c3nc(-c4ccc(Cl)cc4)c(C)s3)c(=O)oc12 | 7% | i | . | . | ? | -8%
Cc1cc(=O)oc2c(CN3CCCCC3)c(O)ccc12 | -5% | i | 15% | -3% | i | ?
O=C1NC[C@H](CCCCN2C[C@H](Cc3ccc(O)cc3)N(CCC3CCCCC3)C(=O)C2=O)N(CCC2CCCCC2)C1=O | -3% | ? | 8% | 15% | i | -10%
COCCNc1nc(NCc2cnc(C)cn2)c2sccc2n1 | -19% | i | 10% | ? | i | -19%
CC(C)c1cccc(C(C)C)c1NC1=NS(=O)(=O)c2ccccc21 | -14% | i | . | . | i | -21%
O=C(CCNS(=O)(=O)c1ccc(OC(F)(F)F)cc1)NCCc1c[nH]c2ccccc12 | 15µM* | . | -14% | -22% | . | 23µM*
Cc1nn(-c2ccc(Cl)cc2)c2nc(-c3cccnc3)cc(C(F)(F)F)c12 | 15% | . | . | . | . | 4%
Cn1cc(-c2cnc3c(NC=O)cc(-c4cccc(C(F)(F)F)c4)cn23)cn1 | ? | ? | ? | -44% | 21µM* | 21µM*
O=C(Oc1ccc(C(=S)N2CCOCC2)cc1Cl)c1ccccc1F | -10% | i | 0% | -1% | i | -23%
CC1(C)Cc2cccc(OC(=O)NC3CCCCC3)c2O1 | ? | i | 1% | 6% | i | ?
O=C(NCCc1ccccn1)c1cc(-c2cccc3ccccc23)nc2ccccc12 | 26µM* | i | -5% | -8% | i | ?
O=S(=O)(c1ccc(Cl)cc1)c1nc(-c2cccs2)oc1SCc1ccccc1F | 16µM* | i | . | . | i | 23µM*
O=S(=O)(N=C1C=CC(=NS(=O)(=O)c2ccccc2)c2ccccc21)c1ccccc1 | 7.3µM* | ? | ? | -15% | i | 6.5µM*
SMILES | TDP1 cell CPT | KB-3-1 cytotox | HT1080 IDH1KD tx | HT1080NT lethal | KB-V1 cytotox | DT40 TDP1 no CPT
CC(=O)N1c2ccc(S(=O)(=O)N(C)CC(=O)Nc3ccccc3C)cc2CC1C (centres undefined) | -26% | i | 6% | 4% | i | -8%
Cc1ccc(-n2c(C)cc(/C=N/NC(=O)CN(c3ccc(C)cc3C)S(C)(=O)=O)c2C)cc1 | ? | i | ? | ? | i | 21µM*
O=C(c1cccc(N2CCCC2=O)c1)N1CCN(c2cccc(Cl)c2)CC1 | ? | 5.2µM* | 13µM* | ? | ? | 3.3µM*
COc1ccccc1C1CN(c2ccccc2)N=C1c1cccs1 (centres undefined) | ? | i | 14%[9.24 µM] | ? | i | ?
Cc1ccc(C)c(N2CCN(CCCNC(=O)Cn3cc4c(n3)CCCCC4)CC2)c1 | 4.6µM* | ? | -26% | ? | 21µM* | 6.5µM*
CCOc1cc(-c2ccc(OC(=O)c3ccccc3F)cc2)cc(=O)c2c(C)oc(C)c12 | 13µM* | . | . | . | . | 13µM*
COc1cc(C(=O)Oc2cccc(Nc3ncnc4ccccc34)c2)cc(OC)c1OC | 23µM* | i | -9% | ? | ? | 16µM*
S=c1[nH]cc(-c2ccccc2)n1-c1ccccc1Cl | ? | i | -1% | 7% | 13µM* | ?
O=C(Nc1ccnn1C1CCN(Cc2ccc(CO)o2)CC1)c1ccc2c(c1)OCO2 | -7% | . | 2% | 0% | . | -4%
Cc1c(C(=O)NCCN2CCOCC2)oc2ccccc12 | -7% | i | 14% | 10% | i | -23%
O=C(COc1ncnc2ccc(Br)cc12)Nc1ccc(N2CCOCC2)cc1 | -12% | i | 9% | 5% | i | 0%
CC(=O)COc1cccc2ccc(/C=C/c3ccc(Br)s3)nc12 | 21µM* | i | -4% | -17% | i | ?
COc1cccc2cc(C(=O)NCc3ccco3)c(=O)oc12 | -3% | i | ? | 26% | i | -12%
CCCCNc1c(-c2ccc(SC3CCCCC3)c(OC)c2)nc2ccc(Cl)cn12 | ? | i | -8% | -2% | i | 16µM*
CN(C)Cc1ccccc1Sc1cccc2ccccc12 | ? | i | -22% | ? | ? | ?
Cc1cc(C(=O)CCl)c(C)n1-c1cccc(S(=O)(=O)N2CCOCC2)c1 | 1.3µM* | i | ? | 23µM* | 16µM* | 2.3µM*
Cc1ccc(CSc2nccc(-c3c(C)nc4ccccn34)n2)cc1 | ? | 18µM* | 1% | 2% | 6.5µM* | 16µM*
C=CCCC(=O)N(C)CCO | -8% | i | 6% | 12% | i | 4%
CCOc1ccccc1C(=O)N[C@H](C(=O)OCc1cc([N+](=O)[O-])cc2c1OCOC2)C(C)C | ? | i | ? | -2% | 5.8µM* | 16µM*
